Most compounds without a hit are left out; they make up all but 1.4% or so of the library.
LEDGF integ inh: blocks HIV-1 LEDGF/p75-dependent DNA integration; TR-FRET IN-LEDGF/p75 DNA integration, Eu/Cy5; AID 743269; 0.64% of 370,000 active; inhibition, % at 3.7 µM;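 active means inhibition above the screen-wide mean plus 3 SD, cut at about 13% in these data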;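 further: signal is the Cy5 over europium emission ratio at 671 and 618 nm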
Casp6 inh: caspase-6 (human) enzyme inhibition. P55212. purified caspase-6, Z-VEID-R110 cleavage fluorescence. inhibition, % at 12.5 µM. 0.53% of 350,000 active. AID 686996;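 active means mean inhibition across replicates at least about 35%, with every replicate also reaching that limit, limit read from the data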
MBD2 inh: inhibitors of human MBD2 binding to methylated oligonucleotide; TR-FRET; 0.31% of 370,000 active; Q9UBB5; inhibition, % at 4.4 µM; in the data active means inhibition above about 13%
Target sequence (Q9UBB5 whole entry, looked up): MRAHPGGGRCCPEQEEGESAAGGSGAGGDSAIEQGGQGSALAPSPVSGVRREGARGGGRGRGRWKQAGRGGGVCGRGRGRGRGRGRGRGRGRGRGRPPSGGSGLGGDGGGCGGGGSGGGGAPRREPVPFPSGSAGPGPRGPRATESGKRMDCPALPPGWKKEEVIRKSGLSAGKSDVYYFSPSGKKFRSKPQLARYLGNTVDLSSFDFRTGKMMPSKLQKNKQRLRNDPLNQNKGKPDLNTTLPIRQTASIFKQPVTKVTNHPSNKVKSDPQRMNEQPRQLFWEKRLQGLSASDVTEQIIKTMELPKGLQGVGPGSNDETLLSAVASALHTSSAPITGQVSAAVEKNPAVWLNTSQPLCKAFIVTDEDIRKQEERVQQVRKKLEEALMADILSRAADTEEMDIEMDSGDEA
UHRF1 MBD2 ctr: UHRF1 methyl-DNA binding inhibition | Q96T88 | UHRF1 binding to methylated oligo, TR-FRET | inhibition, % at 4.4 µM | 0.75% of 370,000 active; in the data active means inhibition above about 21%;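 further: UHRF1 SRA domain binding a hemimethylated CpG hairpin DNA probe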
IN multimer up: HIV-1 integrase multimerization activation, counter-screen | shares compounds with LEDGF integ inh | TR-FRET HIV-1 integrase multimerization, biochemical | activation, % at 7.7 µM | 17% of 2,000 active | AID 1053131; in the data active means activation above about 8.9%
TR-FRET interf: TR-FRET optical interference, LEDGF/p75 integration counter-screen. shares compounds with LEDGF integ inh. TR-FRET optical interference counterscreen, HIV-1 IN multimerization. 2,000 tested, under 10 active. inhibition, % at 7.7 µM;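 active means inhibition above the mean over all tested compounds plus 3 SD, which no compound reached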
LEDGF integ conf: confirmation of HIV-1 LEDGF/p75-dependent integration inhibitors; shares compounds with LEDGF integ inh; TR-FRET LEDGF/p75-dependent HIV-1 integration, biochemical; inhibition, % at 3.7 µM; 36% of 2,000 active; in the data active means inhibition above about 14%
A number is an active result; – = inactive; · = no result given.

SMILES | LEDGF integ inh | Casp6 inh | MBD2 inh | UHRF1 MBD2 ctr | IN multimer up | TR-FRET interf | LEDGF integ conf
Cc1ccc(NC(=O)CC2(CC(=O)O)CCCC2)cc1 | – | – | – | – | · | · | ·
COc1ccc(/C=N/Nc2nc(N)cc(Cl)n2)cc1OC | 28 | – | – | – | – | – | –
COc1ccc2c3c([nH]c2c1)[C@H](CO)N(C(=O)C1CCCCC1)CC31CN(C(=O)NC(C)C)C1 | · | – | · | · | · | · | ·
S=C(NCCc1ccccc1)N1CCOCC1 | – | · | – | – | · | · | ·
COC(=O)c1c(NC(=O)CN2CCC3(O)CCCCC3C2c2cc(OC)ccc2OC)sc(C)c1C (configuration not stated) | 14.9 | · | – | – | – | – | –
COc1ccc(N=C2NC(=O)/C(=C\C=C\c3ccco3)S2)cc1 | 22.7 | · | – | – | 16.4 | – | 55.0
Cc1[nH][nH]c(=O)c1C(c1c(C)[nH][nH]c1=O)c1cn(Cc2ccccc2Cl)c2ccccc12 | 20.4 | · | – | 22.6 | – | – | –
CCOc1ccc2c(c1)C(C)=CC(C)(C)N2C(=O)Nc1ccccc1F | 22 | – | – | – | – | – | –
CCC(=O)Nc1nc2ccccc2n1Cc1ccccc1Cl | – | – | – | – | · | · | ·
CO[C@@H]1CN(C)C(=O)c2ccc(NC(=O)c3cc(C)on3)cc2OC[C@H](C)N(CC2CC2)C[C@@H]1C | · | – | · | · | · | · | ·
CCOC(=O)c1cn(-c2ccc([N+](=O)[O-])cc2)c2cc(Cl)c([N+](=O)[O-])cc2c1=O | – | · | – | – | · | · | ·
Cc1cc(-c2csc(N)n2)c(C)n1Cc1ccco1 | 24 | – | – | – | 17 | – | 80
CCOc1cc(CNc2ccc(N3CCCCC3)cc2)cc(Br)c1OCC(=O)NC(C)(C)C | 14.9 | · | – | – | – | – | –
CO[C@@H]1CN(C)C(=O)c2ccc(NS(=O)(=O)CC(F)(F)F)cc2OC[C@H](C)N(Cc2cccnc2)C[C@H]1C | · | – | · | · | · | · | ·
C[C@H](CO)N1C[C@H](C)[C@H](CN(C)S(=O)(=O)c2cccs2)Oc2ccc(NC(=O)Cc3cn(C)c4ccccc34)cc2CC1=O | · | – | · | · | · | · | ·
COc1ccc(CNc2ccccc2)cc1Br | 22.1 | · | – | – | – | – | –
CCOc1ccc2nc(NC(=S)N(C)C)sc2c1 | 13.9 | · | – | – | – | – | –
O=C(C[C@@H]1C=C[C@@H](NC(=O)NC2CCCCC2)[C@@H](CO)O1)NCc1ccc(F)cc1 | · | – | · | · | · | · | ·
Cc1cc(/C=C2\SC(=S)NC2=O)c(C)n1-c1ccccc1 | – | – | – | – | · | · | ·
CNC(=O)c1ccc(CN(C)CC(=O)Nc2ccccc2C(=O)NC2CC2)cc1 | 75 | – | – | – | – | – | –
C[C@@]12C(=O)N(c3cccc(Cl)c3)C(=O)N1[C@@H]1c3ccccc3OC[C@@H]1[C@H]2c1ccccc1 | 33.8 | – | – | – | – | – | –
COc1cc(/C=C2\SC(c3ccc(C)cc3)=NC2=O)cc(OC)c1O | – | – | – | – | · | · | ·
N=C1/C(=C\c2coc3ccccc3c2=O)C(=O)N=C2SC=CN12 | 15 | – | – | – | – | – | 26
O=C(O)c1cccc(Cl)n1 | 83 | – | – | – | – | – | –
O=C(NC1CCCC1)[C@H]1[C@H](CO)[C@H]2Cn3c(ccc(C4=CCCC4)c3=O)[C@@H]1N2C(=O)c1ccccc1 | · | – | · | · | · | · | ·
SMILES | LEDGF integ inh | Casp6 inh | MBD2 inh | UHRF1 MBD2 ctr | IN multimer up | TR-FRET interf | LEDGF integ conf
CC(C)CC#Cc1ccc2c(c1)O[C@H](CN(C)C(=O)CN(C)C)[C@@H](C)CN([C@H](C)CO)S2(=O)=O | · | – | · | · | · | · | ·
Cc1cccc(NC2=C(NCCO)C(=O)c3ccccc3C2=O)c1 | 20 | 92 | – | – | – | – | –
Cc1cccc(-n2nc3c(c2NC(=O)c2ccco2)CS(=O)C3)c1C (configuration not stated) | – | – | – | – | · | · | ·
O=C(C1CCOCC1)N1C[C@H]2[C@@H](c3ccccc31)[C@H](CO)N2Cc1ccccc1 | · | – | · | · | · | · | ·
O=c1cc(-c2ccc(O)cc2)oc2cc(O)c(C3OC(CO)C(O)C(O)C3O)c(O)c12 (configuration not stated) | 20.9 | 37.1 | – | – | 30.0 | – | 48.0
O=C(NCc1ccc(Cl)cc1)c1ccc(Br)o1 | 56 | – | – | – | – | – | –
CCC(CC)C(=O)N(C)c1c(C)nc2c(OCc3ccc(F)c(F)c3)cccn12 | 21.1 | · | – | – | – | – | –

Bioassay records from PubChem BioAssay.
